Inconclusive results are not listed. Activity calls are given as the source filed them. Calls follow the shape of the dose curve; as a rule, active = well fitted inhibition curve with a large enough effect; inconclusive = small, poorly fitted or top-dose-only effect; inactive = flat fitted curve, though single readings scatter.
Assay: Identification of antibody-drug conjugate (ADC) payloads which are substrates of ATP-binding cassette drug efflux transporters: ABCG2-H460-MX20 cell line
Details: H460-MX20 (ABCG2) viability, CellTiter-Glo, 48 h; series mostly up to 28.7 µM; activity change, negative = inhibition: at the top concentration
Source text: Antibody-drug conjugates (ADCs) feature an antibody recognizing a specific protein joined to a potent toxic payload. Numerous antibody-drug conjugates have received FDA approval; however, clinical resistance arises. Resistance mechanisms include decreased expression or mutation of the antibody target, impaired payload release, or increased expression of ATP-binding cassette (ABC) efflux transporters associated with multidrug resistance. We therefore sought to characterize the interaction of ABC multidrug transporters with ADC payloads. We performed a high-throughput screen with 27 common ADC payloads using cells lines expressing ABC transporters P-glycoprotein (P-gp, encoded by ABCB1) or ABCG2 (encoded by ABCG2). Confirmatory assays were also performed using cells transfected to express P-gp, ABCG2, or MRP1 (encoded by ABCC1). Several commonly used ADC payloads were substrates of P-gp, including calicheamicin gamma1, monomethyl auristatin E, DM1, and DM4. All the pyrrolobenzodiazepines tested - SJG136, SGD-1882, SG2057, and SG3199 - were substrates of P-gp, ABCG2, and MRP1. […] These findings highlight the risk of transporter-mediated resistance with certain ADC payloads and underscore the importance of selecting payloads that evade ABC transporter recognition in future ADC development.
HEK-293 cells were transfected with empty vector (pcDNA) or vector containing the human ABCB1 (MDR-19), ABCG2 (R-5), or ABCC1 gene (MRP1) and were maintained in EMEM with 2 mg/mL G418 added to maintain transporter expression. The HeLa derivative KB-3-1 and the P-gp overexpressing KB-8-5-11 subline were maintained in DMEM; KB-8-5-11 additionally received 100 ng/mL colchicine. H460 parental cells were obtained from the Division of Cancer Treatment and Diagnosis Tumor Repository, National Cancer Institute at Frederick, MD and were cultured in RPMI. The ABCG2 expressing subline H460 MX20 was generated by selecting H460 cells in 20 nM mitoxantrone. Media in all cases was supplemented with 10% FBS and 1% penicillin-streptomycin. We explored 27 common ADC payloads, in two orthogonal, paired cell line sets-a drug selected and transfected set for each transporter--to identify substrates of the ABC transporters P-gp and ABCG2. Compounds were sourced from Levena Biopharma (San Diego, CA), Selleck Chem (Houston, TX), ChemieTek (Indianapolis, IN), or Microsource Discovery Systems (Gaylordsville, CT). Screening was performed as previously described. Briefly, cells were plated at a density of 500 cells/well in 1536 well plates with compounds added using a 1536-head pin tool (Kalypsys, San Diego CA). Cells were incubated with cytotoxic drugs and processed with CellTiter Glo reagent (Promega, Madison, WI) to determine viability after 48 hours. P-gp substrates were identified by comparing compound activity between paired sets of low-expressing (sensitive) and over-expressing (resistant) cell lines.
In the case of `COc1cc2cc(c1Cl)N(C)C(=O)C[C@H](OC(=O)[C@H](C)N(C)C(=O)CCS)[C@]1(C)OC1[C@H](C)C1C[C@@](O)(NC(=O)O1)[C@H](OC)/C=C/C=C(\C)C2` (stereo partly specified), the Potency is reported as 15 µM (active). In the case of `COc1cccc2c1C(=O)c1c(O)c3c(c(O)c1C2=O)C[C@@](O)(C(=O)CO)CC3OC1CC(N2CCOC(OC)C2)C(O)C(C)O1` (stereo partly specified), the Potency is reported as 0.0084 µM (active). For `CC[C@H](C)[C@@H]([C@@H](CC(=O)N1CCC[C@H]1[C@H](OC)[C@@H](C)C(=O)N[C@H](C)[C@@H](O)c1ccccc1)OC)N(C)C(=O)[C@@H](NC(=O)[C@H](C(C)C)N(C)C)C(C)C`, the Potency was 0.598 µM (active). For `CC[C@H](C)[C@H](NC(=O)[C@H]1CCCCN1C)C(=O)N(C)[C@H](C[C@@H](OC(C)=O)c1nc(C(=O)N[C@@H](Cc2ccccc2)C[C@H](C)C(=O)O)cs1)C(C)C`, the “activity change, negative = inhibition” value was -25.4% (inactive). For `COc1cc2cc(C(=O)N3C[C@@H](CCl)c4c3cc(O)c3ccccc43)[nH]c2c(OC)c1OC`, the Potency was 0.0021 µM (active). In the case of `CC[C@H](C)[C@@H]1NC(=O)CNC(=O)[C@H]2Cc3c([nH]c4cc(O)ccc34)S(=O)C[C@H](NC(=O)CNC1=O)C(=O)N[C@@H](CC(N)=O)C(=O)N1C[C@H](O)C[C@H]1C(=O)N[C@@H]([C@@H](C)[C@@H](O)CO)C(=O)N2` (stereo partly specified), the Potency is reported as 1.06 µM (active).

From PubChem BioAssay AID2061320 (National Center for Advancing Translational Sciences (NCATS), 2025)
